Only some compounds are listed: those with a hit (about 2.4% of all), similar ones and a draw of the others.
Cruzain Triton – qHTS Assay for Promiscuous and Specific Inhibitors of Cruzain (with detergent) | purified cruzain, Z-FR-AMC fluorescence, 0.01% Triton | Potency, µM, most hits filed as inhibitors | 200,000 compounds, 0.43% hits; also: nearly all actives have a fitted effect of over 40% in size
Target sequence (P25779 123-467 limits assumed): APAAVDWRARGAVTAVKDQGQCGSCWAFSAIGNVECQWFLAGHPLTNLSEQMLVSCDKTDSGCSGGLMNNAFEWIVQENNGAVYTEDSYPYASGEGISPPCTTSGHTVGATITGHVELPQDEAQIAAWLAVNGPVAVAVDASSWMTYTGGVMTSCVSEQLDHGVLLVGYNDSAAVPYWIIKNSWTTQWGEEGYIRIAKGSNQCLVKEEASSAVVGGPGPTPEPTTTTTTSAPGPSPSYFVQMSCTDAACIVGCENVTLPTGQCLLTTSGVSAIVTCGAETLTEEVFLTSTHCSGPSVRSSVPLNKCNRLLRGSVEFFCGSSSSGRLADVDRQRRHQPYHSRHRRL
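Enzyme 1.5 nM, Z-FR-AMC 2 uM, NaOAc 100 mM pH 5.5, DTT 5 mM, Triton X-100 0.01%; 15 min RT compound preincubation; kinetic ex360/em450, 60 s delta.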
Cruzain noTriton – qHTS Assay for Promiscuous and Specific Inhibitors of Cruzain (without detergent); Potency, µM, usual class: inhibitors; 200,000 compounds, 2.3% hits; purified cruzain, Z-FR-AMC fluorescence, no detergent; also: nearly all actives have a fitted effect of over 40% in size
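Purified cruzain at 1.5 nM, pre-incubated 15 min with compound at room temperature in 100 mM sodium acetate pH 5.5, 5 mM DTT, 0.00005% Triton X-100. Reaction started with 2 uM Z-FR-AMC; AMC fluorescence increase over 60 s gives rate.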
Each line names hits and unclear results; the compound was inactive in the other large screens. Calls follow the shape of the dose curve; as a rule, active = well fitted curve in the direction sought with a large enough effect; inconclusive = small, poorly fitted or top-dose-only effect, or another doubt; inactive = no such curve, though single readings can be large; an effect the other way counts as inactive or inconclusive.

COc1ccc(-c2ccc(C#N)c(OC(=O)c3c(Cl)cccc3Cl)n2)cc1	Cruzain Triton 28µM, Cruzain noTriton inconclusive
O=c1c2c3c(sc2nnn1Cc1ccc(F)cc1)CCCC3	none
c1ccc2c(c1)c1cccc3ccc4cccc2c4c31	Cruzain noTriton 16µM
Cc1ccc(C)c(Cn2c(=O)n(C(C)C)c(=O)c3oc4ccccc4c32)c1	none
c1ccc(Nc2nc(N3CCOCC3)nc(N3CCOCC3)n2)cc1	none
COc1cc2[nH]c(=O)n(Cc3ccc(C(=O)N4CCN(c5cc(Cl)ccc5C)CC4)cc3)c(=O)c2cc1OC	none
O=C(Nc1ccc(-c2nc3ccc(NC(=O)c4cccs4)cc3[nH]2)cc1)c1cccs1	Cruzain Triton 11.2µM, Cruzain noTriton 25.1µM
COc1ccc(CNC(=O)c2c(Nc3ccc(OC)cc3OC)sc(C(=O)c3ccc(Cl)cc3)c2N)cc1	Cruzain noTriton 12.6µM
CCc1ccc(NC(=O)CSc2nc3c([nH]c4ccccc43)c(=O)n2-c2ccc(C)cc2)cc1	Cruzain noTriton inconclusive
CCOC(=O)c1c(C)oc2nc(C)nc(NCc3ccc(F)cc3)c12	none
NNc1nc(Nc2ccccc2)nc(N2CCCCC2)n1	Cruzain noTriton 12.6µM
COc1cc([N+](=O)[O-])ccc1NC(=O)CC1SC(=Nc2ccc(F)cc2)N(CCC2=CCCCC2)C1=O (configuration not stated)	Cruzain noTriton 10µM
CCOc1ccc(-n2c(=O)c3c(C)c(C)sc3n(Cc3ccccc3C)c2=O)cc1	none
Cc1ccc(N=CC2=C(O)CC(c3ccco3)CC2=O)cc1 (configuration not stated)	none
COc1nc(-c2ccccc2Cl)ccc1C#N	none
CCCc1nc(NC(C)=O)c(C#N)c(-c2ccco2)c1CC	none
O=C(N/N=C/c1ccccc1[N+](=O)[O-])c1ccc(COc2ccccc2-c2ccccc2)cc1	Cruzain noTriton 12.6µM
COc1ccc(N2CC(NC(=O)c3ccc(S(=O)(=O)N4CCCCC4)cc3)CC2=O)cc1 (configuration not stated)	none
O=S(=O)(Nc1nc2ccccc2nc1NCc1ccco1)c1ccc(Cl)cc1	Cruzain noTriton 20µM
Cc1ccc(C)c(CN2C(=O)c3ccccc3S(=O)(=O)c3ccc(C(=O)N4CCN(Cc5ccccc5)CC4)cc32)c1	none
Cc1ccc(NC(=O)CSc2nn(-c3ccc(Cl)cc3)c(=S)s2)cc1S(=O)(=O)N(C)C	Cruzain noTriton inconclusive
COc1ccc(CCNC(=O)CCc2cn(Cc3ccc(F)cc3)c3ccccc23)cc1OC	Cruzain noTriton inconclusive
Cc1ccc2c(CC(=O)N(Cc3ccc(Cl)cc3)Cc3ccco3)coc2c1	none
N#Cc1cccc(-c2nc3cnc(Oc4cccc(Cl)c4)nc3n(C3CC3)c2=O)c1	none
O=C(c1ccccc1)c1nn(-c2ccccc2)c2nnc(Cc3ccccc3)c(=O)n12	Cruzain noTriton 25µM
CC1(C)Cc2c(C#N)c(N3CCCC3)nc(-c3ccco3)c2CO1	Cruzain noTriton inconclusive
Cc1sc2ncnc(Sc3ccccc3C(=O)Nc3ccc(C#N)cc3)c2c1C	none
Cc1ccc(CN2CCSc3ccc(C(=O)Nc4cc(C)cc(C)c4)cc32)cc1	Cruzain noTriton 10µM
O=C1NC(=O)c2c1c1c3ccccc3[nH]c1c1[nH]c3ccccc3c21	Cruzain noTriton 8.9µM
C[C@@H]1CC[C@H]2[C@H](C)[C@H]3CC[C@H]4C5[C@@H](O)CC6=CC(=O)CC[C@]6(C)[C@H]5C[C@H]4C3C(=O)N2C1 (some centres not stated)	none
O=C1c2cccc3cccc(c23)C(=O)N1c1nccs1	none
Cc1c(NS(=O)(=O)c2ccc3c(c2)OCCO3)cccc1-c1nc2cccnc2s1	Cruzain noTriton 16µM
Cc1nn(C)c(Cl)c1S(=O)(=O)N[C@@H](c1ccccc1)[C@]1(C)C[C@H]1[C@@H](C)C(=O)Nc1ccc2ccccc2c1	none
COc1ccc(-c2nn(-c3ccccc3)cc2C(=O)OCC(=O)c2ccc(C)c([N+](=O)[O-])c2)cc1	Cruzain noTriton 25.1µM
CCCc1nc2ccccc2c(=O)n1-c1cccc(OC)c1	none
COCCCN(C(C)=O)c1nc(-c2ccccc2)cs1	none
Cc1ccc(NC(=O)Cn2cc3c(n2)CCCCC3)cc1	none
O=C(Nc1ccc(-c2noc(-c3ccccc3F)n2)cc1)c1cccs1	Cruzain noTriton 20µM
CC(C)c1nc(N2CCN(C(=O)c3ccccc3)CC2)c(C#N)c2c1COC(C)(C)C2	none
CCCCCC(=O)Nc1nc(C)c(-c2csc(Nc3cc(Cl)ccc3OC)n2)s1	Cruzain noTriton 3.16µM
Cc1cc(C)c2[nH]c(=O)c(CN(Cc3cccs3)C(=S)NCc3ccco3)cc2c1	Cruzain noTriton inconclusive
c1cncc(-c2nc(-c3ccc4c(c3)OCO4)cs2)c1	none
